The campaign covered roughly 190,000 compounds. About 1,300 (0.68%) were called active. Cut-off read from the data, not from the text of the source: active = inhibition above about 50%; inactive = the rest. Many of the other results were omitted from the sample, so actives are more common in it than they were.
Molecular target: Mannose-6-phosphate isomerase (Homo sapiens) (UniProt P34949)
Test: MPI inhibition at elevated mannose 6-phosphate – biochemical, fluorescence intensity, high mannose 6-phosphate, primary screen (AID 1220)
Conditions: recombinant PMI enzyme, coupled fluorescence intensity; at 20 µM; active compounds read high

Sequence of Mannose-6-phosphate isomerase (Homo sapiens) (P34949 whole entry, looked up): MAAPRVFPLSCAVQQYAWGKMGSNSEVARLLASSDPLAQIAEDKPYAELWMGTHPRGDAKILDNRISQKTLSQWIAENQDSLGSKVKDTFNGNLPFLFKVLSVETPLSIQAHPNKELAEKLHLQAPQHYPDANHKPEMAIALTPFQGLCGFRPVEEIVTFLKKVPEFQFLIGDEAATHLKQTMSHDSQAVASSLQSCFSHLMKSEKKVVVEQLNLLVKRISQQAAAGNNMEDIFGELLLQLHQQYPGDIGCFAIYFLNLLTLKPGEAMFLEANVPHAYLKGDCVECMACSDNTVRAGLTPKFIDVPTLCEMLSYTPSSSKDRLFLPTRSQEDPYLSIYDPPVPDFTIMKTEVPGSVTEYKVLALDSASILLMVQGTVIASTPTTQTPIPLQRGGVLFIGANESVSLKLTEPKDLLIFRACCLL

inhibition, inactive:
Cc1ccc(C(=O)NCCCNc2ccccc2[N+](=O)[O-])cc1 1.8%
O=C(Oc1cccc2c(O)cccc12)c1ccccc1 23.5%
CC(C)OCCCNC(=O)c1ccc(N(C)S(C)(=O)=O)cc1 6.8%
C/C(=N\NC(=O)C(=O)Nc1ccc(C)cc1)c1ccncc1 -7.3%
CCC(=O)c1ccc(N2CCN(C(=O)c3cccc(F)c3)CC2)c(F)c1 7.7%
COc1ccc(CCNC(=O)C(=O)NCC2OCCN2S(=O)(=O)c2ccc(Br)cc2)cc1OC (stereo not drawn) -12.7%
CCCC(=O)NC(c1ccco1)c1c(O)ccc2ccccc12 (stereo not drawn) 33.6%
Cc1cccn2c(=O)c(C=Nc3ccccc3)c(NCc3ccco3)nc12 -12.9%
CC1=CC(=O)C(C(C)C)=C/C1=N\OC(=O)c1cccc2nc(C)oc12 9.2%
CCOc1cc2[nH]c(=O)n(CCCN3CCN(c4ccc(OC)cc4)CC3)c(=O)c2cc1OCC 21.4%
CN1CCN(Cc2c(O)ccc3c(-c4ccccc4)cc(=O)oc23)CC1 1.7%
O=C(NC(=S)NCCCN1CCOCC1)c1cccc2ccccc12 1%
CCOC(=O)c1c(C)oc2ccc(O)cc12 2.8%
Cc1c(NC(=O)C2CCCO2)cccc1[N+](=O)[O-] (stereo not drawn) 0.2%
O=C(C1=C[C@@H](c2ccc(C(F)(F)F)cc2)C[C@@H](OCCCCO)O1)N1CCOCC1 -1.4%
COc1nc(Nc2cccc([N+](=O)[O-])c2)nc(OC)n1 11.7%
Nc1n[nH]c(-c2ccccc2[N+](=O)[O-])n1 -2.3%
Oc1c(C(c2ccccn2)N2CCCCC2)cc(Cl)c2cccnc12 (stereo not drawn) 32.5%
COc1cccc(NC(=O)c2ccncc2)c1 6%
Cc1ccc(NCc2ccc(Cl)nc2)c(NCc2ccc(Cl)nc2)c1 -88.3%
Cc1ccc(-c2cnc(-c3ccncc3)o2)cc1 -3.1%
O=C(Cc1ccccc1)NCC(=O)N1CCCCC1 -8%
Cc1nnc(NC(=O)Oc2ccccc2)s1 4.4%
Cc1ccc2[nH]c3c(=O)n(CCN4CCNCC4)cnc3c2c1 24.5%
CN1C(=O)c2ccccc2N(C)C1c1cccs1 (stereo not drawn) 10%
Cn1c(C(=O)NC2CC2)cc2c(=O)n(C)c3ccccc3c21 0%
CCOc1cc(NC(=S)NCC2CCCO2)c(OCC)cc1NC(=O)C1CC1 (stereo not drawn) 5.5%
Cc1ccc(NC(=S)Nc2ccc3cn[nH]c3c2)cc1C 15.4%
Cc1ccc(C(C)C)c(OCC(=O)N2CCOCC2)c1 4.1%
Cc1ccc(Oc2ccc(Cl)cc2N)cc1 -7.7%
O=[N+]([O-])c1c(NCCO)cc(N2CCN(Cc3ccc4c(c3)OCO4)CC2)c2nonc12 49.1%
CC(C)(C)c1ccc(NC(=O)COC(=O)CCN2C(=O)c3cccc([N+](=O)[O-])c3C2=O)cc1 3.2%
Cc1ccc(-c2[nH]c(-c3ccccc3)nc2SCC(=O)NCC2CCCO2)cc1 (stereo not drawn) 3.3%
CCOC(=O)c1c(NC(=O)CN2CCCc3ccccc32)sc(C)c1CC 7.2%
CC1CCCCN1CCNC(=O)Cn1nc(-c2ccccc2)ccc1=O (stereo not drawn) -4.4%
COc1cccc(C2=NOC(C(=O)NC(C)C)C2)c1 (stereo not drawn) 3.6%
Cc1ccc(NC(=O)c2cc3c(s2)CCC3)cc1S(=O)(=O)N1CCOCC1 8.8%
Fc1ccc(NCc2cccnc2)cc1 -2%
Oc1c(C(Nc2nc3ccccc3s2)c2ccco2)ccc2cccnc12 (stereo not drawn) 34.8%
Cc1cc(C(=O)Nc2ccccc2C#N)n(-c2ccccc2)n1 1.2%
CC1CCC(NC(=O)Cn2cc3c(n2)CCCC3)CC1 (stereo not drawn) 3.7%
COc1ccc(NC(=O)c2onc(C)c2Cl)cc1OC -15%
CCc1nnc(NC(=O)CCC(=O)N2CCN(CCc3ccccc3)CC2)s1 -5.9%
Cc1nc([N+](=O)[O-])nn1C12CC3CC(CC(Cl)(C3)C1)C2 -2.6%
O=C(Nc1ccccc1N1CCCCC1)c1ccc(-c2cccc(Cl)c2)o1 1.7%
Oc1c(CN2CCc3ccccc3C2)cc(Cl)c2cccnc12 48.3%
CC(=O)c1cccc(NC(=O)C(=O)Nc2cccc3ccccc23)c1 -6.5%
Cc1cc(C)c2c(N)c3cccc(C)c3nc2n1 5.4%
COc1ccc(S(=O)(=O)NC(CC(=O)NCC2CCCO2)c2ccco2)cc1 (stereo not drawn) 8%
CS(=O)(=O)c1ccc(C(=O)N2CCc3ccccc3C2)cc1 -6.6%
Cn1cccc1/C=N/NC(=O)C12CC3CC(CC(C3)C1)C2 2.4%
CCCCC1NC(=S)N(C2CCCCC2)C1=O (stereo not drawn) -7.2%
O=C(NCc1cccnc1)c1ccc(COc2ccccc2Br)o1 11.6%
O=C(N/N=C/c1ccc2c(c1)OCO2)c1sc2cccc(Cl)c2c1Cl 12.6%
Nc1c(C(=O)NCc2ccco2)c2nc3ccccc3nc2n1CCc1ccccc1 34.8%
CCOC(=O)c1ccc(CN(Cc2ccc(C)cc2)S(=O)(=O)c2cccc([N+](=O)[O-])c2)cc1 -10%
Cc1ccc(N)cc1-n1c(C)ccc1C 27.5%
CCOc1ccccc1NC(=O)C1CCN(S(=O)(=O)c2c(C)noc2C)CC1 2.7%
CC1CCCN(Cc2nc3c(c(=O)n(C)c(=O)n3C)n2CCc2ccccc2)C1 (stereo not drawn) 5.2%
COc1cccc(=O)c2c(C)n(-c3ccc(C(=O)O)cc3)c(C)c12 -16.3%
CC(C)(C)/C(COc1ccccc1[N+](=O)[O-])=N/O 5.7%
OC(CNc1ccccc1)Cn1ccc2ccccc21 (stereo not drawn) 7.5%
Cc1cc(C)n(/N=C\c2c(O)ccc3ccccc23)c(=O)c1C(N)=O 22.5%
CCCC(=O)NC(c1cccs1)c1cc(Cl)c2cccnc2c1O (stereo not drawn) 38.8%
Clc1ccc(Cn2cccn2)cn1 10.3%
O=C(NCc1ccco1)C1CCN(c2nc3ccccc3n2Cc2ccccc2F)CC1 25.8%
O=C(NCCNS(=O)(=O)c1ccccc1)N1CCOCC1 -0.7%
COC(=O)c1nn(-c2ccc(C)cc2)ccc1=O -2.7%
COc1cc(NC(=O)Cn2cnc3ccccc3c2=O)c(OC)cc1Cl 14.9%
COc1ccc(N=Cc2sc3ccccc3c2Cl)cc1 1.8%
Cc1ccccc1NCc1ccccc1O 1.6%
O=C(NC(Cc1c[nH]c2ccccc12)C(=O)NCCCN1CCOCC1)c1cccs1 (stereo not drawn) 11.4%
Cc1ccc(-c2ccc(/C=N/N3C(=O)C4C5C=CC(CC5)C4C3=O)o2)c([N+](=O)[O-])c1 (stereo not drawn) 33.2%
O=C(CN1CCC(C(O)(c2ccccc2)c2ccccc2)CC1)Nc1ccccc1 -1.7%
O=C(OCC(=O)N1CCCCC1)c1ccccc1SCC(=O)N1CCCCC1 -4%
O=[N+]([O-])c1ccc(O)c(C=Nc2ccc3nc(-c4ccccc4)[nH]c3c2)c1 8.2%
C=CCOc1c(Cl)cc(CNc2ccc(C)c(Cl)c2)cc1OC 12.6%
COC(=O)CSc1nc(C)cc(N2CCOCC2)n1 -3.4%
CCC(=O)NC(=S)Nc1cccc(NC(=O)c2ccco2)c1 9.6%
CCOC(=O)C1CCCN(C(=S)NC2CCCCC2)C1 (stereo not drawn) 2.4%
CCOc1ccc2[nH]c(=O)c(CN(CCO)C(=O)c3ccccc3F)cc2c1 -1%
COc1ccc2c(c1)O[C@H](c1ccc3c(c1)OCO3)[C@@H](O)C2=O -2.7%
CNC(=O)c1[nH]cnc1C(=O)N[C@@H](Cc1ccccc1)C(=O)OC(C)(C)C 2.7%

inhibition, active:
CCCC(=O)NC(c1cccs1)c1cc([N+](=O)[O-])c2cccnc2c1O (stereo not drawn) 55.7%
Cc1cc2nc3c(=O)[nH]c(=O)[nH]c3nc2c([N+](=O)[O-])c1N 53.3%
CC(C)C1=CC(=NS(=O)(=O)c2cccc([N+](=O)[O-])c2)C=C(C(C)C)C1=O 59.4%
COc1cc(C(=O)ON=C2C(C)=CC(=O)C=C2C)cc(OC)c1OC 71.8%
CCCNS(=O)(=O)c1ccc(CCC(=O)Nc2ccc3c(c2)OCCO3)cc1 50.1%
CCCNC(=O)Nc1cc(OCC)c(N2CCOCC2)cc1OCC 58.7%
COc1cc(C=C(c2nc3ccccc3s2)c2nc3ccccc3s2)cc(OC)c1O 54.4%
CCCc1nc2c(sc3nc4c(cc32)COC(C)(C)C4)c(=O)n1CCN(C)C 50.8%
O=c1c2c(nc3nc(NCc4cccc5ccccc45)[nH]n13)CCC2 55.7%
Cc1cc(C)cc(NC(=S)Nc2cccc3cnccc23)c1 59.3%
Cc1ccc2cccc(NC3OC(=O)c4ccccc43)c2n1 (stereo not drawn) 59.9%
C=CCn1c(NS(=O)(=O)c2ccccc2)c(S(=O)(=O)c2ccc(C)cc2)c2nc3ccccc3nc21 52.4%
CC1CN(C2=Nc3cccc4cccc2c34)CC(C)O1 (stereo not drawn) 59.2%
CCOc1cc(NC(=S)Nc2ccc(Cl)cc2)c(OCC)cc1NC(C)=O 55.9%
CCOC(=O)Cc1csc(SCC(=O)NC(C)C23CC4CC(CC(C4)C2)C3)n1 (stereo not drawn) 51%
Clc1ccc(-c2ccc(/C=N/Nc3cc(N4CCOCC4)nc(N4CCOCC4)n3)o2)cc1 54.5%
CCOC(=O)c1c(C)oc2c1c(C(c1cccnc1)N1CCOCC1)c(O)c1ccccc12 (stereo not drawn) 58%
CC1=CC(=O)C=C(C)C1=NOc1ccccc1[N+](=O)[O-] 54.8%
N#C/C(=C/c1ccc(-c2ccccc2[N+](=O)[O-])o1)C(N)=O 51.9%
O=[N+]([O-])c1ncccc1Oc1nc(-c2cccnc2)nc2ccccc12 65.8%
